# In PubChem BioAssay (EPA / NIEHS):
# The source made the active and inactive calls. The calls were made as follows: active = hit-call score of the fitted dose curve at least 0.9, where 1 is the maximum; inactive = score below 0.9.
# Read-out: CYP2C9 (gene 1559)
# Assay: LTEA_HepaRG_CYP2C9: Life Technologies and Expression Analysis (LTEA) Assay for CYP2C9 using HepaRG (AID 2283484)
# Settings: mRNA level, 48 h; actives raise or lower the signal
# Experimental: LTEA_HepaRG is a cell based, multiplexed-readout assay that uses HepaRG, a human liver cell line, with measurements taken at 48 hours after chemical dosing on a 96-well plate.LTEA_HepaRG_CYP2C9 is one of 102 assay component(s) measured in the LTEA HepaRG cell culture assay. It is a marker of NR mediated metabolism.Data from the assay component LTEA_HepaRG_CYP2C9 was analyzed into 1 endpoint. This assay endpoint, LTEA_HepaRG_CYP2C9, was analyzed with bidirectional fitting relative to DMSO as the negative control and baseline of activity. Using a type of inducible reporter, measures of mRNA induction for gain or loss-of-signal activity can be used to understand regulation of transcription factor activity. To generalize the intended target to other relatable targets, this assay endpoint is annotated to the cyp intended target family, where the subfamily is xenobiotic metabolism.
# A total of 1060 chemcials from the ToxCast library were tested in eight-point concentration-response experiments. Cell culture and cytotoxicity assays were conducted at Thermo Fisher Scientific's Custom Services facility (Madison, WI). A single lot of human HepaRG cells (Thermo Fisher Scientific, Frederick, MD) was used for the cell culture experiments. 96-well format collagen type I coated plates of human HepaRG cells were prepared using established methods. Briefly, cryopreserved HepaRG cells were thawed, plated at a density of approximately 100,000 cells/well in HepaRG Thaw, Plate, and General Purpose media (HPRG770, Thermo Fisher Scientific), and incubated for 48 hours. 0.5% DMSO was selected as vehicle control to balance the requisite need of DMSO in HepaRG cultures to maintain differentiation (for example, baseline metabolism, proportions of hepatocytes vs. cholangiocytes), while enabling further hepatic receptor pathway activation (for example, PXR and CAR) in response to chemical exposure. 48 hours after plating, the culture medium was replaced with HepaRG Serum-Free Incudtion Media. Cells were exposed to each test chemical in duplicate and maintained in CO2 incubators for another 48 hours. Chemical plates were thawed to room temperature and 200x concentrations of treatment groups were prepared. 8-point conentration-reponse curves were made with the highest exposure at 100 uM, followed by half-log dilutions, all in 0.5% DMSO. Each test plate contained variouse controls, induction positive controls (1mM phenobarbital), cytotoxicity positive controls ([…] aflatoxin B1), vehicle controls (0.5% DMSO), and total lysis controls (0.5% DMSO). Cell morphology images were taken using an Essen IncuCyte FLR automated microscope, with six 96-well plates imaged in about 24 minutes. Images were captured and exported and JPEG files. Spent culture media was transfered to black-well plates for the LDH assay, and remaining media was sorted at -80 C for later use. Cells were treated with RLT buffer and frozen until shipped for gene expression analysis. Total RNA was isolated from the cell suspension in 75 uL of Buffer RLT (Qiagen, Germantown, MD 20874) by Quintiles/Expression Analysis (Durham, NC) using a custom isolation procedure. Total RNA from each plate well was transferred to a preamplification plate. Fluidigm's 96.96 Dynamic ArrayTM (Fluidigm, Amsterdam, the Netherlands) technology was used for gene expression analyses by quantitative reverse transcription polymerase chain reaction (qRT-PCR, performed by Quintiles/Expression Analysis, Durham, NC)89. Standard TaqManTM Assays (Applied Biosystems/ThermoFisher Scientific, Foster City, CA) were used to assess the expression of 93 genes selected based on their selectivity and sensitivity to important hepatic receptors known to be modulated by environmental chemicals; importance in human hepatocyte functionality; and hepatotoxicity. […]
Structure (SMILES),outcome,AC50
CC(C)=CCCC(C)=CC=O,inactive,–
Cc1c(-c2cccnc2)c2ccccc2n1CCCCC(=O)O,inactive,–
O=C(OC[C@H]1O[C@@H](OC(=O)c2cc(O)c(O)c(OC(=O)c3cc(O)c(O)c(O)c3)c2)[C@H](OC(=O)c2cc(O)c(O)c(OC(=O)c3cc(O)c(O)c(O)c3)c2)[C@@H](OC(=O)c2cc(O)c(O)c(OC(=O)c3cc(O)c(O)c(O)c3)c2)[C@@H]1OC(=O)c1cc(O)c(O)c(OC(=O)c2cc(O)c(O)c(O)c2)c1)c1cc(O)c(O)c(OC(=O)c2cc(O)c(O)c(O)c2)c1,–,10.4 µM (active)
Nc1ccc(Nc2ccccc2)cc1,inactive,–
CC[C@H]1CC[C@H](NCc2cc3c(cc2OC)[C@H]2C[C@H]2C(=O)N3C)[C@H](c2ccccc2)N1,inactive,–
C=CCCCCCCCCC(=O)O,inactive,–
O=C(O)c1cccc(N(Cc2cccnc2)c2ccc(OC(F)F)c(OC(F)F)c2)c1,inactive,–
O=C(O)CC(O)C(=O)O (stereo not given),inactive,–
Cc1[nH]cnc1C[C@H]1CCc2c(C)c3ccccc3n2C1=O,–,28.7 µM (active)
CCOc1cccc(-n2cc(C(=O)N3CCN(c4cc(C(=O)O)c5ccccc5c4)CC3)nc2-c2ccc(C)cc2)c1,–,31.6 µM (active)
CC(C)CCCCCCCOC(=O)CCCCC(=O)OCCCCCCCC(C)C,inactive,–
O=C1CCCCCN1,inactive,–
COCCOCCOCCOC,inactive,–
CCn1nc(Cc2ccccc2)cc1C1CCN(C[C@H]2C[C@H](N(C)[C@@H](C(=O)O)C(C)C)C[C@@H]2c2cccc(F)c2)CC1,–,27.8 µM (active)
COC(=O)c1ccccc1O,inactive,–
CCOCCO,inactive,–
COc1ccc(-n2nc(C(F)F)cc2-c2ccc(S(C)=O)cc2)cc1 (stereo not given),inactive,–
CC1=CC(=O)CC(C)(C)C1,inactive,–
CCNc1ccccc1,inactive,–
CC(C)(O)c1coc(S(=O)(=O)NC(=O)Nc2c3c(cc4c2CCC4)CCC3)c1,inactive,–

Structure (SMILES),outcome,AC50
Cc1ccc(C)c(O)c1,inactive,–
CC1(C)C(=O)N(Br)C(=O)N1Br,inactive,–
O=C1CCC(N2C(=O)c3ccccc3C2=O)C(=O)N1 (stereo not given),inactive,–
COC(=O)c1c(Cl)c(Cl)c(C(=O)OC)c(Cl)c1Cl,inactive,–
COc1ccc2sc(C(=O)Nc3nnn[nH]3)c(OC(C)C)c2c1,–,50 µM (active)
Cc1ccc(N)cc1O,inactive,–
O=C(NS(=O)(=O)/C=C/c1ccccc1)c1ccc(F)cc1Cl,inactive,–
CCCC(=O)OCC,inactive,–
CNCc1ccc(NC(=O)c2c[nH]c3c2C(=O)CCC3)cc1,inactive,–
O=C(O)c1cccc(Oc2ccccc2)c1,inactive,–
CC(=O)OCCC(C)C,inactive,–
COCCOc1cc2cc(C(=O)NC3CCN(C(C)C)CC3)n(CC(=O)Nc3ccc(Cl)cn3)c2cn1,–,62.2 µM (active)
CC(=O)c1ccc2c(c1)[C@H](NC(=O)c1ccc(F)cc1)[C@@H](O)C(C)(C)O2,inactive,–
Clc1nc(Cl)c(Cl)c(Cl)c1Cl,inactive,–
CCCN(C1CCN(C(=O)C2CCNCC2)CC1)[C@@H]1CCc2ccc(OC)cc2C1,–,80.3 µM (active)
O=c1[nH]c2ccc(S(=O)CCN3CCC(Cc4ccc(F)cc4)CC3)cc2o1 (stereo not given),–,71.1 µM (active)
CCOC(=O)COc1ccc2c(c1)CC(NCC(O)c1cccc(Cl)c1)CC2 (stereo not given),inactive,–
CC(=O)OC[C@H]1O[C@@](COC(C)=O)(O[C@H]2O[C@H](COC(C)=O)[C@@H](OC(C)=O)[C@H](OC(C)=O)[C@H]2OC(C)=O)[C@@H](OC(C)=O)[C@@H]1OC(C)=O,inactive,–
COc1cccc(-c2ccc(/C=C\CN3CCCCCC3)cc2Cl)c1,–,70.8 µM (active)
On1ccccc1=S,inactive,–
